# Assay outcomes deposited in PubChem BioAssay by National Center for Advancing Translational Sciences (NCATS).
# Compounds with a hit are over-represented: about 11% of the library has one in this group of screens.
# hNpr1 antagonist – antagonists of human natriuretic peptide receptor Npr1 | P16066 | actives 1.6% (n = 76,000) | Potency, µM (titrated, usually from 46.3 µM), without a hit: at the top dose activity change, negative = inhibition, actives largely listed as inhibitors | HEK293 hNpr1 GloSensor cGMP, ANP-stimulated luminescence; calls by dose curve; note: nearly all actives have a fitted effect of over 60% in size
#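 Compound pre-incubated 30 min at room temperature on GloSensor-loaded HEK293 cells stably carrying hNpr1 and the pGS-40F cGMP biosensor. Stimulation uses hNppA at 0.1 nM final; luminescence is taken at baseline and 20 min post-agonist.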
# HEK293 tox – kills HEK 293 cells; AID 1345083; HEK 293 viability, ATP luminescence (CellTiter-Glo), 48-72 h; Potency, µM (titrated, usually from 115 µM), without a hit: top-dose activity change, negative = cytotoxicity, most hits filed as inhibitors; actives 6.6% (n = 94,000); note: nearly all actives have a fitted effect of over 60% in size
#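 Viability of HEK 293 cells, plated at 250 cells/well, was judged by cellular ATP after compound treatment for 48 or 72 hr. Luminescence was imaged 10 min after CellTiter-Glo addition at room temperature.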
# Luciferase inh – blocks purified firefly luciferase enzyme activity | AID 1347043 | purified P. pyralis luciferase, luminescence, biochemical | P08659 | actives 2.5% (n = 76,000) | Potency, µM (series often up to 115 µM), most hits filed as inhibitors; note: nearly all actives have a fitted effect of over 65% in size
# Target sequence (P08659 whole entry, looked up): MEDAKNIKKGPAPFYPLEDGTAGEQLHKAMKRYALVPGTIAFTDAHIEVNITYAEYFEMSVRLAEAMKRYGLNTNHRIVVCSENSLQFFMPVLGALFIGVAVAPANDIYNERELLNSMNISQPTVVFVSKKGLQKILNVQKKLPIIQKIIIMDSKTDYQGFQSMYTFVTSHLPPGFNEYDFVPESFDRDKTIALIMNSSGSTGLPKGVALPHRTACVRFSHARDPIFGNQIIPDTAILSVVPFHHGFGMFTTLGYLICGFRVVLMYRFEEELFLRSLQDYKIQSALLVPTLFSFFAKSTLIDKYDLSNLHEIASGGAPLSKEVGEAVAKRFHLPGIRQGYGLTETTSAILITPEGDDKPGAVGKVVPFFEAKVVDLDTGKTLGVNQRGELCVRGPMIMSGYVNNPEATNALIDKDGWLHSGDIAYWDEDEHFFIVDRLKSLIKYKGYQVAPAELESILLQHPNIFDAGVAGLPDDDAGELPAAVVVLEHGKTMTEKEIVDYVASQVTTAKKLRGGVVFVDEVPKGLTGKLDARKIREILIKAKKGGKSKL
#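 Luminescence read by CCD imaging after purified firefly luciferase (10nM final) was added to substrate buffer holding 10uM D-luciferin and 10uM ATP, pH 7.5, pre-dosed with compound.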
# 3T3 cytotox – NIH 3T3 cell cytotoxicity. NIH 3T3 viability, CellTiter-Glo ATP luminescence, 48-72 h. Potency, µM (top dose mostly 96.7 µM), for inactives: top-dose activity change, negative = cytotoxicity, most hits filed as inhibitors. actives 4.3% (n = 94,000). AID 1345082; note: nearly all actives have a fitted effect of over 55% in size
#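 Cytotoxicity is measured as loss of cellular ATP: NIH 3T3 cells (400/well) are exposed to compound for 48 or 72 hr at 37 °C, then CellTiter-Glo luminescence is imaged after 10 min at room temperature.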
# Numbers without * were called inactive; i = inactive; u = inconclusive; x = not tested or not shown; ! = not active in a repeat; [ ] = remark or other dose. Unless noted, calls come from the whole dose curve; as a rule, active = well fitted curve in the direction sought with a large enough effect; inconclusive = small, poorly fitted or top-dose-only effect, or another doubt; inactive = no such curve, though single readings can be large; an effect the other way counts as inactive or inconclusive. % is set by controls: 0 for no effect and ±100 for the full control effect; potency is the fitted concentration of half-maximal effect.
SMILES,hNpr1 antagonist,HEK293 tox,Luciferase inh,3T3 cytotox
O=C(NCC1(COc2cccnc2)C[C@@H](O)[C@@H](O)C1)C1CC1 (some centres undefined),u,32µM*,i,u
COc1ccc(CCC(=O)N2CC[C@@H]3COCCN(Cc4ccncc4)[C@@H]3C2)cc1,-12%,-4%,40µM*,u
CN(Cc1ccccn1)Cc1cccn1C,-5%[70.6 µM],-5%[230 µM],i,-9%[174 µM]
CC1=C[C@@H](CNC(=O)C(C)(C)C)[C@H](C(C)C)C[C@H]1Cc1nnc(-c2ccncc2)o1,-29%[70.6 µM],79µM*,i,-20%[174 µM]
N#Cc1ccc(CN2C[C@@H]3C(=O)N(CCN4CCc5ccccc5C4)C(=O)[C@@H]3C2)cc1,-12%,u,i,u
CCOCCNC(=O)C1CCCCN1Cc1ccc(-c2cccs2)cc1 (centres undefined),x,u,x,40µM*
CN1CCN(CCCNC(=O)C2(CCO)CCN(Cc3ccccc3)C2)CC1 (centres undefined),x,-3%,x,-24%
CCN1C(=O)Cc2cc(C(=O)NCc3c(C)cc(C)cc3C)ccc21,-14%,40µM*,i,u
COCC(=O)N[C@H]1C[C@@H](Cc2cc(CN(C)Cc3ccccc3)on2)C1(C)C,-18%[70.6 µM],u,i,u
Cc1ccccc1-c1cnc2[nH]cc(CC(=O)Nc3ccccc3)c2c1,u,u,i,40µM*
Cn1ncc2c(C(=O)NCCc3ccc(Cl)cc3)cc(-c3cccnc3)nc21,x,32µM*,x,u
Cc1ccc(C2Cn3cnc(C(=O)N4CCC(C(=O)NCc5ccccc5F)CC4)c3CO2)cc1 (centres undefined),-13%,-13%,u,-3%
COc1ccc(C(=O)NCCC2CCN(C(=O)Nc3ccc(C)cc3)CC2)cc1,-21%,2%,u,-21%
O=C1NC2(CCCN(Cc3ccc(F)cc3)C2)COc2ccccc21 (centres undefined),16%,u,i,u
Cc1ccc(NC(=O)c2ccc3c(c2)N(C)C2CCCCCN2C3=O)cc1F (centres undefined),0%,32µM*,i,u
CNC(=O)N1CCC(Cc2noc(C3CCOCC3)n2)C1 (centres undefined),-6%,-23%,i,-1%
Cc1noc(-c2ccccc2Cl)c1C(=O)NCCCOC(C)C,-6%,-5%,i,-10%
COc1cccc(CCC(=O)NCCn2ccn3nc(-c4cccc(OC)c4)cc3c2=O)c1,-24%,u,8.9µM*,u
Cc1ccc(-c2cc(C(=O)N3CCOCC3)c3cnn(C)c3n2)cc1,x,i,x,-19%
O=C(NCC1CCCN(C(=O)c2ccc3[nH]ccc3c2)C1)c1ccc(-c2ccccc2)cc1 (centres undefined),11µM*,18µM*,u,u
O=C(C[C@@H]1CCNC[C@@H]1Cc1cc(-c2ccccc2)on1)N1CCC(Cc2ccccc2)CC1,7%,u,i,28µM*
Cc1ccc(Nc2ccnc(N3CCCC(C(=O)NCC(F)F)C3)n2)cc1 (centres undefined),x,45µM*,x,40µM*
Cc1nn(-c2ccccc2)c2c1C(C(C)C)N(C1CCN(C(=O)c3ccc(Cl)nc3)C1)C2=O (centres undefined),x,u,x,-26%
O=C(c1cccnc1)N1CCN(c2ccc3nnc(-c4ccccc4)n3n2)CC1,x,-5%,x,u
COc1cc(F)ccc1-c1cc2c(ccn2Cc2ccncc2)c(N2CCOCC2)n1,-10%[70.6 µM],79µM*,i,u
SMILES,hNpr1 antagonist,HEK293 tox,Luciferase inh,3T3 cytotox
CC(C)n1cc(CN2CCC(Oc3ccc(C(=O)NC4CCCC4)cc3Cl)CC2)cn1,3%,u,i,40µM*
CCC(NC(=O)c1ccc2nc(-c3ccc(F)cc3)cn2c1)c1cccnc1 (centres undefined),2%,u,16µM*,u
O=C(NC[C@H]1Cn2cc(-c3ccccc3)nc2CO1)c1ccc2c(c1)OCO2,-29%[70.6 µM],u,u,u
COc1cccc(C(=O)N2CCc3[nH]nc(C(=O)NCCCc4ccccc4)c3C2)c1,-29%,u,i,32µM*
O=C(NC1CCCCC1)N[C@H]1[C@H](O)[C@@H](N2CCC(Cc3ccccc3)CC2)[C@@H]2OC[C@H]1O2,3%,u,i,u
COc1cccc2c1OCCCN(c1cc(C3CC(O)C3)nc(N)n1)C2 (centres undefined),-30%,u,i,13µM*
CCN1c2cc(C(=O)Nc3cccc(C)c3)ccc2C(=O)N2CCCC21 (centres undefined),6%,u,i,u
O=C(NCc1ccccc1Cl)c1nc2sccn2c1-c1cccc(C(F)(F)F)c1,x,25µM*,x,u
O=C(NCC1CCOCC1)[C@@H]1C[C@@H](c2ccc(F)cc2)N(CCOc2ccccc2)C1,-30%[70.6 µM],u,i,u
O=C(c1ccc(F)cc1)N1CCC2(C1)C(=O)N(CCc1ccccc1)c1ccccc12 (centres undefined),0%,40µM*!,i,u
COc1ccc([C@@H]2CN(Cc3ccc(C#N)cc3)C[C@H]2N(C)C)cc1,0%,-27%,i,-13%
O=C(NCc1ccc(F)cc1)c1nc(-c2ccc(F)cc2)c2cnccn12,4%,u,i,u
COc1ccc(C(CC(=O)NCCc2ccccc2)c2c[nH]c3ccccc23)cc1OC (centres undefined),0%,u,i,u
COc1cccc(C(=O)NCCn2ccn3nc(-c4ccc(C)c(C)c4)cc3c2=O)c1,-19%,-20%,u,-9%
COc1ccc(C(=O)N2CCCC(C(=O)N3CCC(c4nc5ncccc5[nH]4)CC3)C2)cc1 (centres undefined),x,-3%,x,-18%
Cc1nn(-c2ccccc2)c2c1C(C(C)C)N(C1CN(C(=O)C3CCCC3)C1)C2=O (centres undefined),x,45µM*,x,40µM*
COc1ccccc1-c1cccc(C(=O)O)c1,x,-14%[172 µM],x,i
COCc1nc(CCNC(=O)c2noc(C)c2Cc2c(C)noc2C)no1,x,2%,x,-19%
COCCc1noc(-c2nc(-c3ccccc3F)no2)n1,-2%,-12%,28µM*,-1%
Cc1ccccc1C(=O)N1CCN(c2cc(-c3ccc(F)cc3)[nH]n2)CC1,-21%,u,i,u
CCOC(=O)c1cccc(NC(=O)C2=CC(C)(C)Oc3ccc(OC)cc32)c1,x,25µM*,x,28µM*
COc1cccc(-c2ccc(CN3CCCC(NC(=O)c4ccccc4)C3)cc2)c1 (centres undefined),x,22µM*,x,40µM*
CCOc1ccc2c(n1)CCN(C(=O)Nc1ccc(C)c(C)c1)C2,-10%,u,28µM*,u
COc1ccc(-c2ccnc3nc(C4CCCO4)nn23)c(F)c1 (centres undefined),2%,4%,i,i
O=C(NCCC1CCN(C(=O)Nc2cc(F)ccc2F)CC1)c1ccccn1,x,-17%,x,-34%
